Drawing on the supplement of paper PMC6555819, this text covers PBM binding z-score for seven sequences.

Common to all, as to test: PBM binding z-score (relative to random genomic background probes); higher = stronger binding; sequences stand for … in GC…GCGATTGACAGCGTAGAATGAAGG
In test [1] the test system is FXR:RXRa (NR concentration 270 nM, RXRa partner concentration 90 nM). The essentials: (§1)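 Custom Agilent 4×180K protein-binding microarrays carried double-stranded probes. Their 34-nt variable regions held direct-repeat seeds, single-nucleotide variants, half-site ablations and random human genomic background sequences. Arrays were incubated 1 h with ligand-free nuclear receptor dimers in PBS pH 7.4, 2% milk, 0.02% Triton X-100, 1 mM DTT, 0.2 mg/mL BSA and 0.4 mg/ml salmon testes DNA. Antibodies against each partner (one per run) detected binding, and scanned fluorescence was regression-normalized. Binding z-scores use random background probes as reference.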

Test [2] has as its system LXRa:RXRa (NR concentration 270 nM, RXRa partner concentration 90 nM). The method, boiled down:
as §1

Test [3] concerns LXRa homodimer (NR concentration 270 nM). The essentials: as §1
Test [4] has as its system LXRb:RXRa (NR concentration 270 nM, RXRa partner concentration 90 nM). The essentials:
as §1

Test [5] relates to LXRb homodimer (NR concentration 270 nM). The method, boiled down:
as §1

Test [6] concerns PPARa:RXRa (NR concentration 270 nM, RXRa partner concentration 90 nM). The method, boiled down:
as §1

For test [7], the system named is PPARg:RXRa (NR concentration 180 nM, RXRa partner concentration 90 nM). The method, boiled down:
as §1

In test [8] the test system is PPARg:RXRa 270nM:90nM, anti-RXR (NR concentration 270 nM, RXRa partner concentration 90 nM). The essentials:
as §1

For test [9], the system named is PPARg:RXRa 30nM:10nM, anti-RXR (NR concentration 30 nM, RXRa partner concentration 10 nM). The essentials:
as §1

The test system of test [10] is PPARg:RXRa 90nM:30nM, anti-RXR (NR concentration 90 nM, RXRa partner concentration 30 nM). The method, boiled down:
as §1

The test system of test [11] is PPARg:RXRa DBDmut IVT, anti-RXR (DBD mutation: RXRa K156A/R161A, NR concentration 270 nM, RXRa partner concentration 90 nM). The method, boiled down:
as §1

For test [12], the system named is PPARg:RXRa IVT, anti-PPARg (NR concentration 270 nM, RXRa partner concentration 90 nM). The essentials: as §1
In test [13] the test system is PPARg DBDmut:RXRa IVT, anti-PPARg (DBD mutation: PPARg1 K132A/R137A, NR concentration 270 nM, RXRa partner concentration 90 nM). The essentials:
as §1

For test [14], the system named is PPARg DBDmut IVT, anti-PPARg (DBD mutation: PPARg1 K132A/R137A, NR concentration 270 nM). The method, boiled down:
as §1

In test [15] the test system is PPARg homodimer (NR concentration 180 nM). The method, boiled down:
as §1

The test system of test [16] is PXR:RXRa (NR concentration 270 nM, RXRa partner concentration 90 nM). The method, boiled down:
as §1

Test [17] deals with PXR homodimer (NR concentration 270 nM). The essentials: as §1
Test [18] relates to RARa:RXR (NR concentration 270 nM, RXRa partner concentration 90 nM). The method, boiled down:
as §1

Test [19] deals with RARa homodimer (NR concentration 270 nM). The method, boiled down:
as §1

Test [20] relates to RARb:RXRa (NR concentration 270 nM, RXRa partner concentration 90 nM). The essentials: as §1

As to GCTGCTAGGTCATGTTGGTCAGCTAACGGGTACG, the PBM binding z-score in [1] was determined as 3.46; in [2], 2.59; in test [3] it was 0.616; in test [4] it was 1.75; in [5], 0.329; in test [6], 3.03. Moreover, the PBM binding z-score in test [7] amounted to 1.62; in test [8], 2.3; in test [9] it was 0.174; in test [10], 1.38; in test [11] it was 4.28; in test [12] it was 3.3. Also, the PBM binding z-score was 0.275 in [13]; 1.15 in [14]; 2.55 in test [15]; 1.49 in test [16]; -0.31 in [17]; 2.42 in test [18]. In addition, the PBM binding z-score in test [19] was 0.287; in [20], 3.69.

For the sequence CCTACTGGGCCAATAAGGTCATTGATGCCGATAA, the PBM binding z-score in [1] is 2.84; in [2], 2.93; in [3] it was 1.06; in [4] it was 3.03; in test [5], -0.277; in test [6], 4.04. The PBM binding z-score in test [7] was determined as 2.89; in [8] it was 3.1; in test [9] it was 0.789; in test [10] it was 2.38; in test [11], 3.88; in test [12], 4.4. Moreover, the PBM binding z-score is -0.359 in [13]; -0.0114 in test [14]; 1.04 in test [15]; 3.77 in test [16]; 3.17 in [17]; 3.56 in [18]. Besides, the PBM binding z-score in test [19] turned out to be 0.431; in test [20] it was 3.17.

In the case of CCTTCTGGGCCATTCAGAGGTCATTGATCATATG, the PBM binding z-score was found to be 2.86 in [1]; 4.26 in test [2]; 6.84 in [3]; 3.99 in test [4]; 0.742 in [5]; 4.02 in test [6]. The PBM binding z-score in [7] worked out at 1.85; in [8] it was 2.79; in test [9], 0.927; in test [10], 2.05; in [11], 4.48; in test [12], 3.89. Further, the PBM binding z-score in [13] was -0.117; in test [14], 0.751; in [15], 2.03; in test [16], 4.77; in test [17] it was 2.46; in test [18] it was 4.25. Moreover, the PBM binding z-score in test [19] stood at 0.112; in test [20], 3.25.

Turning to CGAACTAGGTGATTGACAGGACAGTGAATAGTAA, the PBM binding z-score in [1] is 0.0682; in test [2] it was -0.0591; in test [3] it was 0.0308; in test [4], -0.196; in test [5], -0.394; in [6], 1.81. Moreover, the PBM binding z-score worked out at 2.2 in test [7]; 1.57 in test [8]; 0.548 in test [9]; 1.06 in test [10]; 6.28 in test [11]; 5.92 in test [12]. Moreover, the PBM binding z-score was 0.852 in test [13]; 0.609 in test [14]; 0.553 in test [15]; -0.082 in [16]; 0.228 in [17]; 0.0788 in test [18]. The PBM binding z-score is 0.46 in test [19] and 0.167 in test [20].

Regarding TCTAGTTGGTCATGGAGGTCACACACGACGGGTA, the PBM binding z-score in test [1] stood at 3.61; in [2] it was 3.7; in test [3], 3.33; in test [4], 3.3; in [5] it was 1.23; in test [6] it was 3.9. For the same sequence, the PBM binding z-score in test [7] stood at 3.39; in [8] it was 3.95; in [9], 3.27; in test [10], 3.52; in [11], 2.58; in test [12], 3.96. Besides, the PBM binding z-score was 1.39 in [13]; 1.01 in [14]; 3.56 in test [15]; 4.8 in test [16]; 2.15 in test [17]; 4.97 in test [18]. Further, the figures for the PBM binding z-score in test [19] and in test [20] were 2.88 and 3.77, respectively.

TCTAGTTGGTGACGGAGGTCACACACGACGGGTA: the PBM binding z-score in test [1] is 2.59; in [2], 3.03; in test [3] it was 1.85; in test [4], 2.9; in test [5], 0.435; in test [6] it was 3.65. Further, the PBM binding z-score in [7] is 2.52; in test [8], 3.45; in test [9], 3.36; in [10], 3.36; in test [11] it was 1.77; in test [12], 3.08. The PBM binding z-score came to 0.76 in test [13]; 0.756 in [14]; 2.31 in [15]; 3.78 in [16]; 0.917 in test [17]; 3.78 in test [18]. Moreover, the values for the PBM binding z-score in [19] and in test [20] were 0.681 and 3.36, respectively.

For ATCGAAAGGTCGACGAGGAGAGTATACACCGTTT, the PBM binding z-score was 3.22 in test [1]; 3.26 in test [2]; -0.0644 in test [3]; 2.71 in test [4]; 0.517 in test [5]; 4.05 in test [6]. For the same sequence, the PBM binding z-score was 2.55 in test [7]; 2.76 in test [8]; 1.4 in test [9]; 1.8 in test [10]; 0.291 in test [11]; 1.39 in [12]. Moreover, the PBM binding z-score in test [13] came to 1.26; in test [14] it was 0.739; in test [15], 1.33; in test [16], 2.4; in test [17], 0.432; in test [18], 3.03. For the same sequence, the PBM binding z-score is 0.544 in [19] and 3.66 in test [20].
